# Measurements from the supplement of paper PMC9262897, “Low-cost anti-mycobacterial drug discovery using engineered E. coli” (Nature Communications, 2022).
# Counter-ions that a name gives are not always drawn. ± gives the standard deviation of the averaged measurements.
# Tested on: E. coli TESEC Mtb Alr
# Assay: growth (OD600 after 10 h); higher = more growth (less inhibition)
# Settings: compound 0.1 mM
# Description: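 TESEC Mtb Alr E. coli, or the Alr+ wild-type control, in 384-well plates with Prestwick library compounds at 0.1 mM and 1% DMSO, across arabinose induction levels of 1E3 to 1E7 nM. Growth is read as OD600 after 10 h at 37 °C in triplicate biological replicates.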
# [1] = arabinose 1000 nM, raw OD600 reference: median of DMSO wells 0.294, cell-free background 0.041
# [2] = arabinose 10000 nM, raw OD600 reference: median of DMSO wells 0.264, cell-free background 0.041
# [3] = arabinose 100000 nM, raw OD600 reference: median of DMSO wells 0.201, cell-free background 0.041
# [4] = arabinose 1000000 nM, raw OD600 reference: median of DMSO wells 0.193, cell-free background 0.041
# [5] = arabinose 10000000 nM, raw OD600 reference: median of DMSO wells 0.146, cell-free background 0.041
compound,measurement,setting,value
NC(N)=Nc1nc(CSCC/C(N)=N/S(N)(=O)=O)cs1 [Famotidine],growth,[1],0.298 ± 0.013
same,growth,[2],0.273 ± 0.014
same,growth,[3],0.203 ± 0.03
same,growth,[4],0.187 ± 0.0063
same,growth,[5],0.151 ± 0.011
NNc1nncc2ccccc12 [Hydralazine hydrochloride],growth,[1],0.262 ± 0.022
same,growth,[2],0.256 ± 0.0092
same,growth,[3],0.174 ± 0.013
same,growth,[4],0.12 ± 0.0069
same,growth,[5],0.13 ± 0.0019
C[C@H](CCC(=O)O)[C@H]1CC[C@H]2[C@@H]3[C@H](O)C[C@@H]4C[C@H](O)CC[C@]4(C)[C@H]3CC[C@]12C [Chenodiol],growth,[1],0.263 ± 0.0097
same,growth,[2],0.221 ± 0.0073
same,growth,[3],0.278 ± 0.021
same,growth,[4],0.146 ± 0.0057
same,growth,[5],0.143 ± 0.0086
Nc1nc(/C(=C/CC(=O)O)C(=O)N[C@@H]2C(=O)N3C(C(=O)O)=CCS[C@H]23)cs1 [Ceftibuten],growth,[1],0.0633 ± 0.0031
same,growth,[2],0.04393 ± 0.00032
same,growth,[3],0.141 ± 0.012
same,growth,[4],0.138 ± 0.0075
same,growth,[5],0.177 ± 0.004
COc1cc(C(=O)NC2CCCNC2)cc(OC)c1OC (stereo not given) [Troxipide],growth,[1],0.286 ± 0.012
same,growth,[2],0.255 ± 0.0049
same,growth,[3],0.205 ± 0.016
same,growth,[4],0.191 ± 0.02
same,growth,[5],0.134 ± 0.0027
Cc1cc(C(C)(C)CC(C)(C)C)ccc1OCCOCC[N+](C)(C)Cc1ccccc1 [Methyl benzethonium chloride],growth,[1],0.0483 ± 0.0025
same,growth,[2],0.0504 ± 0.002
same,growth,[3],0.0489 ± 0.00059
same,growth,[4],0.04487 ± 0.00031
same,growth,[5],0.04963 ± 0.00035
CC(C)NC[C@@H](O)COc1ccc(CC(N)=O)cc1 [(R)-(+)-Atenolol],growth,[1],0.322 ± 0.019
same,growth,[2],0.262 ± 0.012
same,growth,[3],0.221 ± 0.013
same,growth,[4],0.1771 ± 0.00066
same,growth,[5],0.161 ± 0.0073
CC(C)NCC(O)c1ccc2ccccc2c1 (stereo not given) [Pronethalol hydrochloride],growth,[1],0.305 ± 0.0032
same,growth,[2],0.2658 ± 0.0016
same,growth,[3],0.207 ± 0.023
same,growth,[4],0.187 ± 0.0061
same,growth,[5],0.142 ± 0.0032
